Results: PubChem BioAssay (EPA / NIEHS)
Calls of active or inactive are those of the source. How the source made its calls: active means hit-call score of the fitted dose curve at least 0.9, where 1 is the maximum; inactive means score below 0.9.

Each compound was assayed on HGF (gene 3082) (assay: LTEA_HepaRG_HGF: Life Technologies and Expression Analysis (LTEA) Assay for Hepatocyte Growth Facto (HGF) using HepaRG (AID 2283505)). Conditions: mRNA level, 48 h; actives raise or lower the signal.
Procedure: LTEA_HepaRG is a cell based, multiplexed-readout assay that uses HepaRG, a human liver cell line, with measurements taken at 48 hours after chemical dosing on a 96-well plate.LTEA_HepaRG_HGF is one of 102 assay component(s) measured in the LTEA HepaRG cell culture assay. It is a marker of Cell proliferation, survival, death.Data from the assay component LTEA_HepaRG_HGF was analyzed into 1 endpoint. This assay endpoint, LTEA_HepaRG_HGF, was analyzed with bidirectional fitting relative to DMSO as the negative control and baseline of activity. Using a type of inducible reporter, measures of mRNA induction for gain or loss-of-signal activity can be used to understand regulation of transcription factor activity. To generalize the intended target to other relatable targets, this assay endpoint is annotated to the growth factor intended target family, where the subfamily is hepatocyte growth factor.
A total of 1060 chemcials from the ToxCast library were tested in eight-point concentration-response experiments. Cell culture and cytotoxicity assays were conducted at Thermo Fisher Scientific's Custom Services facility (Madison, WI). A single lot of human HepaRG cells (Thermo Fisher Scientific, Frederick, MD) was used for the cell culture experiments. 96-well format collagen type I coated plates of human HepaRG cells were prepared using established methods. Briefly, cryopreserved HepaRG cells were thawed, plated at a density of approximately 100,000 cells/well in HepaRG Thaw, Plate, and General Purpose media (HPRG770, Thermo Fisher Scientific), and incubated for 48 hours. 0.5% DMSO was selected as vehicle control to balance the requisite need of DMSO in HepaRG cultures to maintain differentiation (for example, baseline metabolism, proportions of hepatocytes vs. cholangiocytes), while enabling further hepatic receptor pathway activation (for example, PXR and CAR) in response to chemical exposure. 48 hours after plating, the culture medium was replaced with HepaRG Serum-Free Incudtion Media. Cells were exposed to each test chemical in duplicate and maintained in CO2 incubators for another 48 hours. Chemical plates were thawed to room temperature and 200x concentrations of treatment groups were prepared. 8-point conentration-reponse curves were made with the highest exposure at 100 uM, followed by half-log dilutions, all in 0.5% DMSO. Each test plate contained variouse controls, induction positive controls (1mM phenobarbital), cytotoxicity positive controls ([…] aflatoxin B1), vehicle controls (0.5% DMSO), and total lysis controls (0.5% DMSO). Cell morphology images were taken using an Essen IncuCyte FLR automated microscope, with six 96-well plates imaged in about 24 minutes. Images were captured and exported and JPEG files. Spent culture media was transfered to black-well plates for the LDH assay, and remaining media was sorted at -80 C for later use. Cells were treated with RLT buffer and frozen until shipped for gene expression analysis. Total RNA was isolated from the cell suspension in 75 uL of Buffer RLT (Qiagen, Germantown, MD 20874) by Quintiles/Expression Analysis (Durham, NC) using a custom isolation procedure. Total RNA from each plate well was transferred to a preamplification plate. Fluidigm's 96.96 Dynamic ArrayTM (Fluidigm, Amsterdam, the Netherlands) technology was used for gene expression analyses by quantitative reverse transcription polymerase chain reaction (qRT-PCR, performed by Quintiles/Expression Analysis, Durham, NC)89. Standard TaqManTM Assays (Applied Biosystems/ThermoFisher Scientific, Foster City, CA) were used to assess the expression of 93 genes selected based on their selectivity and sensitivity to important hepatic receptors known to be modulated by environmental chemicals; importance in human hepatocyte functionality; and hepatotoxicity. […]

Structure (SMILES) | outcome | AC50
CSC(=O)c1c(C(F)F)nc(C(F)(F)F)c(C(=O)SC)c1CC(C)C | inactive | 
C=CCOC(=O)C(C)(C)OC(=O)c1cc(-n2c(=O)cc(C(F)(F)F)n(C)c2=O)ccc1Cl | inactive | 
O=P(O)(O)CCCl | inactive | 
COc1ccc(-c2ccccc2)cc1NNC(=O)OC(C)C | inactive | 
CN=C=S | inactive | 
CO/N=C(/C1=NOCCO1)c1ccccc1Oc1ncnc(Oc2ccccc2Cl)c1F | inactive | 
Clc1nc(Cl)nc(Nc2ccccc2Cl)n1 | inactive | 
COc1cc(OC)nc(NC(=O)NS(=O)(=O)c2ncccc2OCC(F)(F)F)n1 | inactive | 
COC(=O)NS(=O)(=O)c1ccc(N)cc1 | inactive | 
O=C1C2CC=CCC2C(=O)N1SC(Cl)(Cl)Cl (stereo not given) | inactive | 
CCSC(=O)N1CCCCCC1 | inactive | 
N#CN=C1SCCN1Cc1ccc(Cl)nc1 | inactive | 
N#Cc1c(Cl)cccc1Cl | inactive | 
CCCCC(O)(Cn1cncn1)c1ccc(Cl)cc1Cl (stereo not given) |  | 75.3 µM (active)
Cc1ccc(N=CN(C)C=Nc2ccc(C)cc2C)c(C)c1 | inactive | 
CS(=O)(=O)c1cc(C(F)(F)F)ccc1C(=O)c1cnoc1C1CC1 | inactive | 
N#Cc1c[nH]cc1-c1cccc2c1OC(F)(F)O2 | inactive | 
CCOc1nc(C(Cl)(Cl)Cl)ns1 |  | 1.21 µM (active)
CCCCC(C#N)(Cn1cncn1)c1ccc(Cl)cc1 (stereo not given) | inactive | 
CC1(C)C(C(=O)OC(C#N)c2cccc(Oc3ccccc3)c2)C1(C)C (stereo not given) | inactive | 

Structure (SMILES) | outcome | AC50
COC(=O)c1c(C(F)F)nc(C(F)(F)F)c(C2=NCCS2)c1CC(C)C | inactive | 
Clc1cccc(C(Cl)(Cl)Cl)n1 | inactive | 
CCOP(=S)(OCC)Oc1nc(Cl)n(C(C)C)n1 | inactive | 
CC(C)N1C(=O)N(c2ccccc2)CSC1=NC(C)(C)C | inactive | 
C=C(C)CN(CC)c1c([N+](=O)[O-])cc(C(F)(F)F)cc1[N+](=O)[O-] | inactive | 
COCc1cnc(C2=NC(C)(C(C)C)C(=O)N2)c(C(=O)O)c1 (stereo not given) | inactive | 
CC(C)Nc1nc(Cl)nc(NC(C)C)n1 | inactive | 
COP(=O)(OC)O/C(C)=C/C(=O)N(C)C | inactive | 
CCOC(=O)C(C)OC(=O)c1cc(Oc2ccc(C(F)(F)F)cc2Cl)ccc1[N+](=O)[O-] (stereo not given) | inactive | 
O=c1n(Cl)c(=O)n(Cl)c(=O)n1Cl | inactive | 
CCOc1nc(F)cc2nc(S(=O)(=O)Nc3c(Cl)cccc3Cl)nn12 | inactive | 
CC(C)N1C(=O)c2ccccc2NS1(=O)=O | inactive | 
CCN(CC)C(=O)C(C)Oc1cccc2ccccc12 (stereo not given) | inactive | 
CN/C(=N\[N+](=O)[O-])NCc1cnc(Cl)s1 | inactive | 
CCCC(=NOCC)C1=C(O)CC(CC(C)SCC)CC1=O (stereo not given) | inactive | 
Cc1cc(C)nc(Nc2ccccc2)n1 | inactive | 
CCNP(=S)(OC)O/C(C)=C/C(=O)OC(C)C (stereo not given) | inactive | 
Nc1cnn(-c2ccccc2)c(=O)c1Cl | inactive | 
CCNC(=O)NC(=O)C(C#N)=NOC | inactive | 
CC1(C)C(C=C(Cl)Cl)C1C(=O)OC(C#N)c1cccc(Oc2ccccc2)c1 (stereo not given) | inactive | 
